Assay [1] has as its target human Purinergic Receptor P2Y, P2RY1 (gene 5028) (UniProt P47900). As to the kind of experiment: NVS_GPCR_hPY2: NovaScreen (NVS) G Protein-Coupled Receptor Assay for human Purinergic Receptor P2Y (AID 2283281). A digest of the protocol: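 Cell-free radioligand binding using U937-derived protein, 1 h after dosing, filter-based scintillation counting. Screened in duplicate at 25 uM; actives rerun as concentration-response up to 50 uM; loss of signal versus DMSO.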

For assay [2], the target named is human Orphanin, Opioid Related Nociceptin Receptor 1 (ORL1), OPRL1 (gene 4987) (UniProt P41146). The assay can be described thus: NVS_GPCR_hORL1: NovaScreen (NVS) G Protein-Coupled Receptor Assay for human Orphanin, Opioid Related Nociceptin Receptor 1 (ORL1) (AID 2283283). A digest of the protocol: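 Filter-based radioligand displacement with receptor extracted from HEK293 cells, read 1 hour after dosing by scintillation counting. Duplicate single-point screen at 25 uM; qualifying chemicals then run in concentration-response to 50 uM, analysed relative to DMSO.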
Chain of human Orphanin, Opioid Related Nociceptin Receptor 1 (ORL1), OPRL1 (gene 4987) (P41146 whole entry, looked up): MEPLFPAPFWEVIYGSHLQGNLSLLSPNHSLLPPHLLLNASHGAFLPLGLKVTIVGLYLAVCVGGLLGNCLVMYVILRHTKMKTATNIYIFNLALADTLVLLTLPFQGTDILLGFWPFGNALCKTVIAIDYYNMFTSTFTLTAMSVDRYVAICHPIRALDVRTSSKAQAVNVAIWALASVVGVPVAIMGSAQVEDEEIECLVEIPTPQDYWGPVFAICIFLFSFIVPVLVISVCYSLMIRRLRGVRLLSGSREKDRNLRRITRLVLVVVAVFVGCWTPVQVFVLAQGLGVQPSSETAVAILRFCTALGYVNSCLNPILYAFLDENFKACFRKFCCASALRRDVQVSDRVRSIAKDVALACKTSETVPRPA

Assay [3] addresses human Vasopressin 1A Receptor (V1A), AVPR1A (gene 552) (UniProt P37288). As to the kind of experiment: NVS_GPCR_hV1A: NovaScreen (NVS) G Protein-Coupled Receptor Assay for human Vasopressin 1A Receptor (V1A) (AID 2283284). A digest of the protocol: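 Cell-free radioligand displacement on human platelet preparations, 1.5 h incubation, filter-based scintillation counting. Chemicals first tested in duplicate at 25 uM; actives then run in concentration-response up to 50 uM, loss of signal fitted against DMSO.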

Assay [4] deals with 5-hydroxytryptamine receptor 2C (pig). The assay can be described thus: NVS_GPCR_p5HT2C: NovaScreen (NVS) G Protein-Coupled Receptor Assay for pig Serotonin, 5-Hydroxytryptamine Receptor 2C (5HT2C) (AID 2283288). A digest of the protocol:
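Pig choroid plexus membranes; radioligand competitive binding, filter-based scintillation counting, read 1 h after dosing. Primary screen in duplicate at 25 uM; actives then run as concentration series; loss of signal versus DMSO baseline.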

The target in assay [5] is rat Serotonin, 5-Hydroxytryptamine Receptor 1 (5HT1), Non-Selective Binding, Htr1a (gene 24473) (UniProt P19327). As to the kind of experiment: NVS_GPCR_r5HT1_NonSelective: NovaScreen (NVS) G Protein-Coupled Receptor Assay for rat Serotonin, 5-Hydroxytryptamine Receptor 1 (5HT1), Non-Selective Binding (AID 2283286). A digest of the protocol:
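Rat cortical membranes, radioligand displacement, 1 h incubation, read by filter scintillation. Primary screen in duplicate at 25 uM. Hits (e.g. ≥30% inhibition) went to concentration-response up to 50 uM, fitted as loss of binding versus DMSO.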

The target in assay [6] is rat Adrenergic, Alpha 1, Non-selective Receptor (Adra1), Adra1a (gene 29412) (UniProt P43140). The assay can be described thus: NVS_GPCR_rAdra1_NonSelective: NovaScreen (NVS) G Protein-Coupled Receptor Assay for rat Adrenergic, Alpha 1, Non-selective Receptor (Adra1) (AID 2283289). A digest of the protocol: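 Rat forebrain membranes; radioligand displacement read by filter-based scintillation counting 1 h after dosing. Primary screen in duplicate at 25 uM; hits (e.g. ≥30% inhibition) rerun as concentration–response to 50 uM max. Fitted versus DMSO.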
Chain of rat Adrenergic, Alpha 1, Non-selective Receptor (Adra1), Adra1a (gene 29412) (P43140 whole entry, looked up): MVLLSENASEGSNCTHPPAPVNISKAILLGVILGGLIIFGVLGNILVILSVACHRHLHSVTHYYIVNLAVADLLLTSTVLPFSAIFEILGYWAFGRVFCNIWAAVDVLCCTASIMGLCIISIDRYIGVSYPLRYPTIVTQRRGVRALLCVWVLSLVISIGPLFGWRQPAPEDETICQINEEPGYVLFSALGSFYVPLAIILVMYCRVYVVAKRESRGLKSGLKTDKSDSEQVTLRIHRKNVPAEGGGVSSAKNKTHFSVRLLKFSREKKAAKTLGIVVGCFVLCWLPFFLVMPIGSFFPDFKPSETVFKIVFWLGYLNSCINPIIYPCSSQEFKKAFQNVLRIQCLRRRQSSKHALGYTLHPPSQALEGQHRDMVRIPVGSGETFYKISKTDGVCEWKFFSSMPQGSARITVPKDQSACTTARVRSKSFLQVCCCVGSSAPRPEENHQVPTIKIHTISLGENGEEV

“And” between values parts separate entries of the source, which are not always exact repeats. Equal values may be shown once. Inconclusive results are not listed. The source made the active and inactive calls. Rule for the calls: active = hit-call score of the fitted dose curve at least 0.9, where 1 is the maximum; inconclusive = response in the unintended direction; inactive = score below 0.9.

A word on the AC50: it is the concentration at which the activity in the assay is half-maximal.

Chain of human Purinergic Receptor P2Y, P2RY1 (gene 5028) (P47900 whole entry, looked up): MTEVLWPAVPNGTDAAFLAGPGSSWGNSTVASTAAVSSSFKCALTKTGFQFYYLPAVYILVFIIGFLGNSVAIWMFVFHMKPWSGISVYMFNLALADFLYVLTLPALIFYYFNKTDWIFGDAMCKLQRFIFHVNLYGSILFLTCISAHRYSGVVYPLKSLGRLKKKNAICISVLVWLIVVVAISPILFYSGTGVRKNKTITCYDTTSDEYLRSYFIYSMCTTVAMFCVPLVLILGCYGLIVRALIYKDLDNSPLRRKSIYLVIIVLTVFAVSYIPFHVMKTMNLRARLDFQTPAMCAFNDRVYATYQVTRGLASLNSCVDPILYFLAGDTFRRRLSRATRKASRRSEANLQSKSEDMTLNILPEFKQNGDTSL
Chain of human Vasopressin 1A Receptor (V1A), AVPR1A (gene 552) (P37288 whole entry, looked up): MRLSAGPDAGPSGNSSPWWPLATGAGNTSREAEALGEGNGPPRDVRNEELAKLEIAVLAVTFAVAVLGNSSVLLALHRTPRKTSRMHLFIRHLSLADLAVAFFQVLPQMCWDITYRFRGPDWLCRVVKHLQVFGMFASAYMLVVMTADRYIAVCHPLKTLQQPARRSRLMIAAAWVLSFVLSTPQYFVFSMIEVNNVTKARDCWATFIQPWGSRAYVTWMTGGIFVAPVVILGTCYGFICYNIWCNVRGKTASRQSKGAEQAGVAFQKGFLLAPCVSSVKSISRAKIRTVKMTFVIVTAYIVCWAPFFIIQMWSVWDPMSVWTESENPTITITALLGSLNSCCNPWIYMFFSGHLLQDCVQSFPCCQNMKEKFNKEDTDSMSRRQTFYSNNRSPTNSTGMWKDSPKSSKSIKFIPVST
Chain of rat Serotonin, 5-Hydroxytryptamine Receptor 1 (5HT1), Non-Selective Binding, Htr1a (gene 24473) (P19327 whole entry, looked up): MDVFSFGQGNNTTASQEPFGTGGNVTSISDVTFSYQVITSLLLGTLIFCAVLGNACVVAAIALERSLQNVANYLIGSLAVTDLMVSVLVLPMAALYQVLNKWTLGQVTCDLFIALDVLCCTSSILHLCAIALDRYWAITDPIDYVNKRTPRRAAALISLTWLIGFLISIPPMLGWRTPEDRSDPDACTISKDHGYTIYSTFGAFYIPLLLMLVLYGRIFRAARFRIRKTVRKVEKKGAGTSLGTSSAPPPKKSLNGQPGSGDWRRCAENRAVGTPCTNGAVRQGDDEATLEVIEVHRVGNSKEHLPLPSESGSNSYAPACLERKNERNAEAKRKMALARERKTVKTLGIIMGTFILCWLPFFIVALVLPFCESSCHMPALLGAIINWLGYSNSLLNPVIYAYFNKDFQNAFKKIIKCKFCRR

As for `O=S(=O)(O)C(F)(F)C(F)(F)C(F)(F)C(F)(F)C(F)(F)C(F)(F)C(F)(F)C(F)(F)F`, in assay [1], the AC50 was 15.8 µM (active).
With `CC(C)(C)C(O)C(Oc1ccc(Cl)cc1)n1cncn1` (stereo not drawn), the compound was classed as inactive in assay [1].
For `Oc1ccc(Cl)cc1Cc1ccccc1`, the AC50 in assay [2] is 25.2 µM (active) and 47 µM (active); in assay [4], 12.6 µM (active) [middle of 4 runs]. In assay [3], the compound was called inactive.
`COP(=S)(OC)Oc1ccc([N+](=O)[O-])cc1`: in assay [5], the compound was classed as inactive.
On to `CC(C)OC(=O)Nc1cccc(Cl)c1`, for which the compound was called inactive in assay [6].
As for `ClC1C(Cl)C(Cl)C(Cl)C(Cl)C1Cl` (stereo not drawn), the outcome in assay [6] was inactive.

The record behind these values is PubChem BioAssay (EPA / NIEHS).
